The text below walks through data of PubChem BioAssay (Tox21).

Assay [1] deals with Cytochrome P450 2C9 (Homo sapiens) (UniProt P11712). Nature of the assay: Cytochrome P450 Family 2 Subfamily C Member 9 (CYP2C9) small molecule antagonists: luciferase reporter qHTS assay (AID 1671198). Further: potency means the concentration at half of the fitted maximal effect; nearly all actives have a fitted effect of over 50% in size. In a few lines: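 Enzyme-substrate mix preincubated with compound 10 min at room temperature; reaction started with NADPH regeneration solution, 1 h 37C. Luminescent luciferin product read after 20 min detection reagent.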

The target in assay [2] is Cytochrome P450 1A2 (Homo sapiens) (UniProt P05177). Nature of the assay: Cytochrome P450 Family 1 Subfamily A Member 2 (CYP1A2) small molecule antagonists: luciferase reporter qHTS assay (AID 1671199). Further: nearly all actives have a fitted effect of over 50% in size. Further: potency means the concentration at half of the fitted maximal effect. The method in brief: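 CYP1A2 turnover of a luminogenic substrate was quantified after 1 h with NADPH regeneration at room temperature. Furafylline served as positive control.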
(In a reporter assay the amount or activity of a reporter protein is the signal.)

In assay [3] the target is Voltage-gated inwardly rectifying potassium channel KCNH2 (Homo sapiens) (UniProt Q12809). Nature of the assay: Human Ether-a-go-go-Related Gene (hERG) channel small molecule antagonists: fluorescence cell-based qHTS assay (AID 1671200).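 Further: hERG-expressing U2OS cells given a thallium stimulus after FluxOR II dye loading; series mostly up to about 77 µM; nearly all actives have a fitted effect of over 50% in size.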 The method in brief: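 Quantitative HTS in hERG-U2OS cells: thallium entry through the channel reports activity, read as continuous 480/540 nm fluorescence over 2 min after stimulus addition.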

The target in assay [4] is Cytochrome P450 3A4 (Homo sapiens) (UniProt P08684). Nature of the assay: Cytochrome P450 Family 3 Subfamily A Member 4 (CYP3A4) small molecule antagonists: luciferase reporter qHTS assay (AID 1671201). Further: nearly all actives have a fitted effect of over 50% in size. Further: potency means the concentration at half of the fitted maximal effect. In a few lines: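 Inhibition of CYP3A4 is measured as loss of light: the enzyme converts a proluciferin substrate to luciferin, detected luminescently. Reaction ran 1 h at room temperature with NADPH regeneration after a 10 min compound preincubation.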

For assay [5], the target named is Cytochrome P450 2C19 (Homo sapiens) (UniProt P33261). Nature of the assay: Cytochrome P450 Family 2 Subfamily C Member 19 (CYP2C19) small molecule antagonists: luciferase reporter qHTS assay (AID 1671197). Further: nearly all actives have a fitted effect of over 65% in size. Further: potency means the concentration at half of the fitted maximal effect. In a few lines: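 Light output is proportional to CYP2C19 activity: proluciferin substrate is converted to luciferin, then detected by a luciferin detection reagent that also stops the 1 h, 37C NADPH-driven reaction. Ketoconazole serves as positive control.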

Molecules are shown by their SMILES. Results filed as inconclusive are left out. Active and inactive are the calls of the source. The call rests on the fitted dose curve; in most records, active means well fitted curve in the direction sought with a large enough effect in the repeat runs; inconclusive means weak or mixed curves; inactive means no such curve, though single readings can be large; an effect the other way counts as inactive or inconclusive.

Sequence of Voltage-gated inwardly rectifying potassium channel KCNH2 (Homo sapiens) (Q12809 whole entry, looked up): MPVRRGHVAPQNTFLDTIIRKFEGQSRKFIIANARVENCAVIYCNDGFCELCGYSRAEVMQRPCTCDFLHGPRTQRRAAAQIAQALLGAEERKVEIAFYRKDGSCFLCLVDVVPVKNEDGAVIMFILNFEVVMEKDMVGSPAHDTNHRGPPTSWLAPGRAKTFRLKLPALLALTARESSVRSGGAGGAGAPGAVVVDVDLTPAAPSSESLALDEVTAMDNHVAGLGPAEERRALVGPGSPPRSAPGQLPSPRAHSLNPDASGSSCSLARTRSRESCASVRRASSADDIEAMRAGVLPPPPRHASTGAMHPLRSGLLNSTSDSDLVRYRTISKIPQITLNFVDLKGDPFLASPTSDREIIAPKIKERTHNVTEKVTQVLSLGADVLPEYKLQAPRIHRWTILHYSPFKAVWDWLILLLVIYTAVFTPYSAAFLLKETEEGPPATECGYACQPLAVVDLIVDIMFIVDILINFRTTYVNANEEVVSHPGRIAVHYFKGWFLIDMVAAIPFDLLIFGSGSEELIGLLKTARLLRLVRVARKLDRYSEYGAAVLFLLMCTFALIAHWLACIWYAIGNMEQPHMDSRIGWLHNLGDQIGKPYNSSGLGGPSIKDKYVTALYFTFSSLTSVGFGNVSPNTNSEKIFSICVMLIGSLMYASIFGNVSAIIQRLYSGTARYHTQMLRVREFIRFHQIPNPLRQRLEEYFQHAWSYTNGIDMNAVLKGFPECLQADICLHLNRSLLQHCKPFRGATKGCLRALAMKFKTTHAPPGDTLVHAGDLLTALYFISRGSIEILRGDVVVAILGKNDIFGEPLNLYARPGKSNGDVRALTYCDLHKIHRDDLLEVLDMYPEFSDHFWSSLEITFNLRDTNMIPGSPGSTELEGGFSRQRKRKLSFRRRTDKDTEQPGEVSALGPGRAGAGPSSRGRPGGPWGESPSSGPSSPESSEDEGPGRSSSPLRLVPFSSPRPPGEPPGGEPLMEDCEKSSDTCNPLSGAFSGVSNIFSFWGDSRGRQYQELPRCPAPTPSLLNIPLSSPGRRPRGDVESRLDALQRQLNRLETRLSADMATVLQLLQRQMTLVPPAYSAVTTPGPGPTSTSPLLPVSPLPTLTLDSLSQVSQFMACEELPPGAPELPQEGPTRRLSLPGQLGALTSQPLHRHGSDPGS
Sequence of Cytochrome P450 3A4 (Homo sapiens) (P08684 whole entry, looked up): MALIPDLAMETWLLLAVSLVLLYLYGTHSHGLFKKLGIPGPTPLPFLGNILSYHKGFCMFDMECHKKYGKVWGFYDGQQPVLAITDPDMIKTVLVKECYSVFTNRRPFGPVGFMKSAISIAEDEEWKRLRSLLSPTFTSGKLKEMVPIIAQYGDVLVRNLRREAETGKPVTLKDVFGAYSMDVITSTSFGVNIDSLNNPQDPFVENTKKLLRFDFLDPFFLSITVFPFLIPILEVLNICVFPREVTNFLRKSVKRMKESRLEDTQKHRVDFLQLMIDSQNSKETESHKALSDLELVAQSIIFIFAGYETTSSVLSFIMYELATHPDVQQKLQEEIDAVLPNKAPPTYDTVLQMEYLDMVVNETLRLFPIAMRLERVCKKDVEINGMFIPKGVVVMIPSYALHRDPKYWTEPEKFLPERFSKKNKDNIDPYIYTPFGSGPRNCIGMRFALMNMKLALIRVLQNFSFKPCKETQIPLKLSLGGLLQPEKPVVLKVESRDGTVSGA
Sequence of Cytochrome P450 1A2 (Homo sapiens) (P05177 whole entry, looked up): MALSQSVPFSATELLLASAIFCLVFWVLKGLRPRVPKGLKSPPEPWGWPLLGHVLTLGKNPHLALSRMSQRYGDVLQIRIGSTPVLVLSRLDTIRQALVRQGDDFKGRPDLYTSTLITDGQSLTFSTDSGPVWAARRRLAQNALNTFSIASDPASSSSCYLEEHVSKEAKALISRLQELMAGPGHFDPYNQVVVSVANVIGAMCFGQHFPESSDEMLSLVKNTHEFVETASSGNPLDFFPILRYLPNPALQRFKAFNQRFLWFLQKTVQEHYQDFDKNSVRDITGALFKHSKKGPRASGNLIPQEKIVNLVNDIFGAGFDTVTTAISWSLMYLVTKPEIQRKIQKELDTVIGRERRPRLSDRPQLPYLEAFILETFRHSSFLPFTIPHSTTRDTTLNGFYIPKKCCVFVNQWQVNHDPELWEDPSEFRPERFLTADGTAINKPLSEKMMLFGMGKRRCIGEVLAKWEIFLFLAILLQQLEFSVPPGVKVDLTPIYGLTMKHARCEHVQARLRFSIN
Sequence of Cytochrome P450 2C19 (Homo sapiens) (P33261 whole entry, looked up): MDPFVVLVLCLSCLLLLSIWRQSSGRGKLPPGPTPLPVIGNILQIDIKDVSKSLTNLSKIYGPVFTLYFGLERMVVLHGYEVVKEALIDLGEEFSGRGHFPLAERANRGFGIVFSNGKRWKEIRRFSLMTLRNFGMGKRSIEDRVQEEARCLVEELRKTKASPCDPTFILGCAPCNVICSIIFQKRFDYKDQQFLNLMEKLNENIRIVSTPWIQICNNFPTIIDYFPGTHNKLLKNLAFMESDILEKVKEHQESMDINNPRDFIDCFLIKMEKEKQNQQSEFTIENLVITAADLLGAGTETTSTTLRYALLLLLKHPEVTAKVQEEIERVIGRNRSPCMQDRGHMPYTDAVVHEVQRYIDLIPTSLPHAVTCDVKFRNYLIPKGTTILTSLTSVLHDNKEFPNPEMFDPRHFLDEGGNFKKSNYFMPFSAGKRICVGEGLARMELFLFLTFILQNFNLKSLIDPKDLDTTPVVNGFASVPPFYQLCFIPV
Sequence of Cytochrome P450 2C9 (Homo sapiens) (P11712 whole entry, looked up): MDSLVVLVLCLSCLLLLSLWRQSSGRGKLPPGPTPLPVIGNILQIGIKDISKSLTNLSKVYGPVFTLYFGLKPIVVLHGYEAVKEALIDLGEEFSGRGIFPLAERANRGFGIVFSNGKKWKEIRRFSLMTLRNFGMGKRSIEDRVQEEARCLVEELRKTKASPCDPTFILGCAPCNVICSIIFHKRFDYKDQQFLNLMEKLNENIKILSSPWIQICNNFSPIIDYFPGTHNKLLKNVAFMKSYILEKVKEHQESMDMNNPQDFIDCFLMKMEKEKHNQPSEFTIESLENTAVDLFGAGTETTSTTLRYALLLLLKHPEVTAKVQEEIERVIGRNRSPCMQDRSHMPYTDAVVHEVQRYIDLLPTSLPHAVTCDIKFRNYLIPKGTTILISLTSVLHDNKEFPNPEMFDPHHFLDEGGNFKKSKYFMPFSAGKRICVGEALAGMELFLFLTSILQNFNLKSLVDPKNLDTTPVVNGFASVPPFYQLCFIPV

Take `CCN(CC)CCNc1ccc(CNC=O)c2sc3ccc(OC)cc3c(=O)c12`: the values for the Potency in assay [1], in assay [2] and in assay [4] were 31.7 µM (active), 22.4 µM (active) and 20 µM (active), respectively. In addition, the Potency result in assay [3] is “inactive”.
For `Nc1cccc(S(=O)(=O)c2cccc(N)c2)c1`, the Potency is 35.6 µM (active) in assay [5] and 10 µM (active) in assay [4]. Moreover, the Potency result in assay [2] and in assay [3] was “inactive” throughout.
Consider `Cc1ccc(C(C)OC(=O)C2(C)CCC(C(=O)O)C2(C)C)cc1` (configuration not stated), for which the Potency entry in assay [5], in assay [2], in assay [3] and in assay [4] was “inactive” each time.
